tim23-1 inh: inhibits growth of tim23-1 mutant yeast | S. cerevisiae tim23-1 growth, BacTiter-Glo luminescence, 24 h | inhibition, % at 20 µM | 330,000 tested, 1.3% active | AID 463212;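 active means growth inhibition of the mutant yeast at or above 50%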;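 further: temperature-sensitive mutant grown at 25 °C; plate controls were DMSO-treated mutant yeast for no effect and medium wells lacking yeast for full effect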
tim10-1 inh: inhibits growth of tim10-1 mutant yeast | 330,000 tested, 2.2% active | inhibition, % at 20 µM | S. cerevisiae tim10-1 ts strain growth, BacTiter-Glo, 24 h | AID 463190;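 active means inhibition of at least 40%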;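 further: mutant grown at 25 °C; 0% = DMSO wells with yeast and 100% = wells holding no yeast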
PfHsp90 yeast 2: inhibits growth of yeast expressing Plasmodium falciparum Hsp90; inhibition, % at 9.4 µM; S. cerevisiae expressing PfHsp90, BacTiter-Glo ATP, 48 h; yeast lacking PDR1 and PDR3 efflux regulators; 310,000 tested, 0.32% active;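 active means every replicate shows inhibition above about 80%, whatever the replicate mean, limit read from the data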;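 further: 0% = DMSO neutral controls and 100% = 20 µM radicicol positive controls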
TIM10 inh: inhibits growth of TIM10 yeast strain | S. cerevisiae TIM10 strain growth, BacTiter-Glo luminescence, 24 h | inhibition, % at 10 µM | 330,000 tested, 1.4% active | AID 463195;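 active means inhibition of 40% or more at the single tested concentration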;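 further: wild-type TIM10 isogenic control strain grown at permissive 25 °C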
Rce1 inhib: blocks yeast Ras-converting enzyme. yeast membranes, quenched prenylated peptide cleavage fluorescence. 290,000 tested, 0.27% active. calls only. Q03530;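 active means fall in fluorescence gain of 50% or more versus controls, with final raw signal at or below 3038400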;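 further: plate controls were neutral control wells for no effect and wells lacking membranes for full effect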
Target sequence (Q03530 whole entry, looked up): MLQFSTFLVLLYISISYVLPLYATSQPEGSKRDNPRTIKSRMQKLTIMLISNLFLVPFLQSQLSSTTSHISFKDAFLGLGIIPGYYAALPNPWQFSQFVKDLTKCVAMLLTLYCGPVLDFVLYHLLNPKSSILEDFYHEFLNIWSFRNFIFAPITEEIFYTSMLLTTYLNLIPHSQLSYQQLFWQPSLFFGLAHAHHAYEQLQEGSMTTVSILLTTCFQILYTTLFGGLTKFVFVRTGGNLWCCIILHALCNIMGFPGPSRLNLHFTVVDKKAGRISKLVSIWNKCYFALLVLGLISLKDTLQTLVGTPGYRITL
The depositor's hits bear a star; i = inactive; . = no result given; + = active, no number. A selection: hits, their analogues and other compounds. The true share with any hit is near 3.7%.

SMILES	tim23-1 inh	tim10-1 inh	PfHsp90 yeast 2	TIM10 inh	Rce1 inhib
N#Cc1c(Nc2ccccc2)sc(C(=O)c2ccccc2)c1N	18.3	11.2	1.3	26.0	i
CCC(C)(C)c1ccc(OCCCC[n+]2cccc(C)c2)c(C(C)(C)CC)c1	.	.	-33.8	.	+
Cc1cccc(COC(=O)CCCNC(=O)c2ccc(Cl)cc2)c1	12.8	-17.9	93.4*	-26.5	.
CCc1ccccc1NC(=S)N(CCCN(C)C)Cc1cc2cc3c(cc2[nH]c1=O)OCO3	29.4	9.9	-18.8	-10.2	+
Cc1[nH][nH]c(=O)c1C(c1c(C)[nH][nH]c1=O)c1cn(C)c2ccccc12	.	.	-27.3	.	.
O=C(N=C1SC2CS(=O)(=O)CC2N1c1ccc(Br)cc1)C1CCCO1 (configuration not stated)	6.7	19.7	4.8	2.9	i
CCCCC(=O)NC(c1cccc([N+](=O)[O-])c1)c1ccc2cccnc2c1O (configuration not stated)	.	.	115.0*	.	.
O=C(O)c1ccc(N/N=C/c2ccc(-c3cccc(Cl)c3)o2)cc1	32.4	22.6	104.4*	16.8	i
Cc1cc(N2CCN(c3cccc(C)c3C)CC2)nc(-c2ccccc2)n1	-17.3	6.5	135.2*	-20.7	i
CCCCOc1ccc(N(CC(=O)NC(C)(C)C)C(=O)CCC(=O)Nc2nccs2)cc1	2.2	8.0	2.8	7.6	i
Cc1cc2c(cc1C)CSC(c1c(O)ccc3ccccc13)SC2	-51.0	16.8	100.0*	27.6	i
CCOC(=O)c1ccc(S(=O)(=O)Nc2cc(S(=O)(=O)N3CCOCC3)ccc2O)cc1	-1.4	-1.6	-5.3	-2.1	.
Cc1ccc(S(=O)(=O)N/N=C/c2cccc([N+](=O)[O-])c2)cc1	22.2	26.9	4.8	-4.8	i
COc1ccc(NS(=O)(=O)c2c(C)cc(C)cc2C)cc1	25.9	33.7	-30.7	30.4	+
CC1=C(C)/C(=N\OS(=O)(=O)c2ccc(C)cc2)C=CC1=O	.	.	109.8*	.	.
COc1ccc(S(=O)(=O)N2CCCCCC2)cc1C(=O)N(C)Cc1ccc(C(C)(C)C)cc1	10.7	18.0	21.8	12.9	i
COC(=O)C1=C(NC(=O)c2ccc(Br)cc2)CCS1	-3.7	2.6	5.0	-10.8	i
CC(C)CC(=O)Nc1ccc2oc(-c3cccnc3)nc2c1	5.3	-5.6	20.4	-1.2	+
Cc1cccc(NC(=O)NNC(=O)COc2ccc([N+](=O)[O-])cc2)c1C	-8.1	-1.5	7.5	3.8	i
CC1=C(C(=O)N2CCOCC2)C(c2ccccc2F)C2=C(CC(C)(C)CC2=O)N1 (configuration not stated)	6.3	3.3	.	2.2	+
Cc1cccc(NCc2cc(Cl)ccc2O)n1	15.6	0.9	11.0	-5.0	i
COc1cccc(-c2nn(-c3ccccc3)cc2C(=O)Nc2nccs2)c1	25.0	31.4	-41.3	30.0	i
COc1ccc(C(C)(C)C)cc1NC(=O)Nc1ccc2c(c1)OCO2	47.7	32.5	85.8*	28.7	i
Cc1cc(O)c(C(C)C)cc1N=Nc1ccccc1C(=O)O	12.4	22.0	-2.9	11.1	i
CC(=O)NC(c1cccc([N+](=O)[O-])c1)c1ccc2cccnc2c1O (configuration not stated)	35.8	-16.2	33.1	-64.4	i
SMILES	tim23-1 inh	tim10-1 inh	PfHsp90 yeast 2	TIM10 inh	Rce1 inhib
O=c1c2ccccc2nc2n1CCCCN2	11.1	10.8	29.1	4.6	+
Cc1cc(N2CCN(C)CC2)nc2ccc(NC(=O)CCC3CCCC3)cc12	12.8	7.9	-35.1	-0.1	i
N/C(=N\S(=O)(=O)c1cc(C(F)(F)F)cc(C(F)(F)F)c1)c1ccncc1	5.2	8.3	13.7	5.1	i
CC(C)C(=O)N[C@H]1CCC2C3CC=C4C[C@@H](O)CC[C@]4(C)C3CC[C@@]21C (some centres not stated)	19.7	11.1	16.5	1.7	.
Cc1cc(C)c2c(c1)-c1cc(C)nn1C(c1ccc3c(c1)OCO3)N2 (configuration not stated)	-3.5	19.3	.	19.1	+
Cc1ccc(-c2csc(N3CCN(CCCn4c(C(F)(F)F)nc5ccccc54)CC3)n2)cc1	3.7	22.5	-6.5	10.0	i
C=CCSc1nc(O)c(CC)c(=O)n1C(C)CC (configuration not stated)	25.7	21.5	.	16.2	i
NC(=O)CCCn1c(C(=O)c2cc(Cl)c(N)c(Cl)c2)c2ccc(C(F)(F)F)cc2[n+]1[O-]	1.9	7.6	9.1	-5.3	+
O=C(c1cccc(S(=O)(=O)Nc2ccccc2F)c1)N1CCN(c2ccccc2F)CC1	27.4	4.5	-25.4	8.0	i
CCN(C(=O)COC(=O)c1cn(-c2ccccc2)nc1-c1ccccc1)C1CCS(=O)(=O)C1 (configuration not stated)	13.9	-1.7	10.2	12.2	+
COCCNC(=O)C(Cc1c[nH]c2ccccc12)NC(=O)OCc1ccccc1 (configuration not stated)	13.8	-4.6	8.9	11.0	i
COc1cccc(/C=N/Nc2ccc([N+](=O)[O-])cn2)c1O	40.3	9.1	94.3*	23.8	i
COc1cc(CNCc2cc(OC)ccc2OC)cc(OC)c1	-0.3	-2.2	15.3	-14.0	i
CCN(Cc1ccccc1)S(=O)(=O)c1ccc(C(=O)N2CCN(c3nc4ccccc4s3)CC2)cc1	-3.1	-8.9	-33.2	-10.2	i
CSc1nc2ccc(S(=O)(=O)NC3CCCCC3)cc2s1	1.4	-13.2	104.3*	-109.3	i
CCCCCCOc1ccc(N2C(=O)CC(N3CCC(C(=O)OCC)CC3)C2=O)cc1 (configuration not stated)	13.5	17.7	106.4*	29.5	i
COC(=O)[C@@]1(Cc2ccccc2)[C@H]2C(=O)N(C)C(=O)[C@H]2[C@H]2CN=C(SCc3ccc(Cl)cc3)N21	40.3	14.8	27.1	3.8	.
CCOc1cc(S(=O)(=O)NC2CCCCCC2)ccc1F	38.7	18.2	108.0*	-65.3	i
CCS(=O)(=O)c1ncc(Cl)c(C(=O)Nc2ccc(C)cc2)n1	45.6	-23.7	-3.8	-6.5	i
CCCc1sc(N/N=C/c2ccccn2)nc1-c1ccc(F)cc1	-1.8	-10.6	124.1*	13.2	i
CN(C)c1cc(O)c(C(=S)Nc2ccccc2)c(N(C)C)c1	19.4	13.8	.	18.6	+
COCCCNC(=O)c1cc2cc3cc(OC)ccc3nc2o1	9.1	-11.0	-4.4	4.7	+
COc1ccc(-c2noc(N3CCC(C(=O)NCCCN4CCCCC4)CC3)n2)cc1	3.5	5.8	4.1	-3.0	i
CN1CCN(C(=O)c2ccc(-c3cccs3)s2)CC1	1.2	-13.3	-14.5	-2.6	+
